Compound activity (PubChem BioAssay)
GC-A act – GC-A (human) enzyme activation | P16066 | HEK293 GC-A cells, cGMP TR-FRET, EC30 ANP; 0% at EC30 ANP, 100% saturating ANP | activation, % at 10 µM | hit rate 0.14% among 370,000 | AID 1671463; in the data active means activation above about 40%
NPR2 activator – GC-B (human) receptor activation; P20594; HEK293-GC-B cells, CNP EC30, cGMP TR-FRET; 0% at EC30 CNP, 100% saturating CNP; activation, % at 10 µM; hit rate 0.11% among 370,000;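 active means activation at 10 µM reaching about 35% in either raw or pattern-adjusted values, limit read from the data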
Target sequence (P20594 whole entry, looked up): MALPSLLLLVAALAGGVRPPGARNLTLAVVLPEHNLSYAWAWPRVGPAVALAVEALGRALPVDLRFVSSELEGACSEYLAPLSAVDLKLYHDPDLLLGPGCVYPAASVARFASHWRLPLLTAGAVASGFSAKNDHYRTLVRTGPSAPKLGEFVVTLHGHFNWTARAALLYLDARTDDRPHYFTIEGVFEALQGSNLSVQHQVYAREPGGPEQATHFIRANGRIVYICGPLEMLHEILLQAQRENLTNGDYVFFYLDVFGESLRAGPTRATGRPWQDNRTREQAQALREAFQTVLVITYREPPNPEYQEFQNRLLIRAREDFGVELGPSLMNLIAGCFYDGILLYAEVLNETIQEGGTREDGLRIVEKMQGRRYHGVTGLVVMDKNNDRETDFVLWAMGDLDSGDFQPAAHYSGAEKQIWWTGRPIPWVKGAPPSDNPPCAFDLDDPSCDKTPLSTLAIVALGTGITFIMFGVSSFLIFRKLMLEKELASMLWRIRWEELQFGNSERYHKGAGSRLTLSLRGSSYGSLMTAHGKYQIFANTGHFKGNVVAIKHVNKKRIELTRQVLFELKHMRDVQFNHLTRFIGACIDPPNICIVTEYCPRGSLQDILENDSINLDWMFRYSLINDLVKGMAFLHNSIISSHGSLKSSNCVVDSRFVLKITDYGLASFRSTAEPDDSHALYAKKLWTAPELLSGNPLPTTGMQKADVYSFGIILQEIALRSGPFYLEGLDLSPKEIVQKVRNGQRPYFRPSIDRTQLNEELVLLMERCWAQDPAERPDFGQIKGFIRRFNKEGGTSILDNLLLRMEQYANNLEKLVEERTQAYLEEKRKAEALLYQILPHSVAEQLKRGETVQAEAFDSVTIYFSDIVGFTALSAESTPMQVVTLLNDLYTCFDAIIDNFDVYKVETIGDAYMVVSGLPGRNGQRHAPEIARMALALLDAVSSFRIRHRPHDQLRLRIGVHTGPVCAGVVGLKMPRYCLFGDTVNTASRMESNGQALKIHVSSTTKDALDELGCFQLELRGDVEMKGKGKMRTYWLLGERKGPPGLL
bovine MsrA act – activates bovine MsrA enzyme | activation, % at 10.6 µM | hit rate 0.3% among 360,000 | purified bovine MsrA, absorbance read-out; in the data active means activation above about 7.5%
m5-HT2A agonist – mouse HTR2A agonism via beta-arrestin recruitment; CHO-K1 mHTR2A beta-arrestin complementation, luminescence; percent of 30 µM serotonin response; AID 624169; activation, % at 7.6 µM; hit rate 0.66% among 360,000;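 active means activation above a run cutoff, the mean activation of all tested compounds plus 3 SD, cut at about 14% in these data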
MsrA inhibitor – inhibits bovine methionine sulfoxide reductase A; inhibition, % at 15.5 µM; purified bovine MsrA, absorbance read-out; hit rate 0.75% among 360,000
MsrA inh confirm – bovine MsrA inhibition, confirmed; purified bovine MsrA, absorbance read-out; AID 651822; shares compounds with MsrA inhibitor; hit rate 41% among 2,300; inhibition, % at 15.5 µM;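 further: coupled to thioredoxin reductase with NADPH and selenocystamine and DMSO as substrate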
Hits are given with their value; n = inactive; x = no result given; ! = not confirmed by another sample. Most compounds without a hit are left out; they make up all but 1.8% or so of the library. Unless noted, no stated cut-off is given here; in the data, active means inhibition above about 4.5%; inactive means the rest.

SMILES	GC-A act	NPR2 activator	bovine MsrA act	m5-HT2A agonist	MsrA inhibitor	MsrA inh confirm
CCOC(=O)[C@@]12CCC3=C1N(CCC3)C(=O)[C@H](CC(=O)NCc1ccccc1)C2	n	n	x	x	x	x
O=C1C(NC(=O)C(F)(F)Br)CCCCN1Cc1cccc(C(F)(F)F)c1 (stereo not given)	n	n	x	x	x	x
COC(=O)[C@]12C[C@H](CC(=O)NCCCN3CCCC3=O)C(=O)N(Cc3ccc(Cl)cc3Cl)C1=C[C@H](C1CCCC1)O[C@@H]2C	n	n	x	x	x	x
COc1cc(/C=N/Nc2cc(C)nc(NS(=O)(=O)c3ccccc3)n2)ccc1O	n	n	n	n	7.4	6.9
CC(C)(C)OC(=O)NCCCCCNC(=O)c1nc[nH]c1C(=O)NCC(=O)OCc1ccccc1	n	n	n	n	n	x
N#C/C(=C(\O)c1ccco1)c1ccccn1	n	n	n	n	5.1	n
COc1ccc(S(=O)(=O)Oc2cccc(/C=N/N=C3/NC(=O)C(CC(=O)O)S3)c2)cc1 (stereo not given)	n	n	n	n	5.2	n
O=Cc1ccc(-c2ccc(C(=O)O)cc2)o1	n	n	n	n	7.2	n
CCOC(=O)C(C)/C(C)=N\Nc1ccc([N+](=O)[O-])cc1[N+](=O)[O-] (stereo not given)	n	n	n	n	15	13
Cn1cnc([N+](=O)[O-])c1Sc1nc(N)nc2c1ncn2C1CC(O)C(CO)O1 (stereo not given)	n	n	n	n	5.5	n
c1ccc(Nc2nc(N3CCCC3)nc(N3CCOCC3)n2)cc1	n	n	n	n	n	x
CN1C[C@]2(C=C3CCCCC3n3c(=O)n(-c4ccccc4)c(=O)n32)N(C(=O)OCc2ccccc2)C1=NC(=O)c1ccccc1 (stereo not given in full)	n	n	x	x	x	x
N#CC1=C(N)Oc2ccc3ccccc3c2C1c1cccnc1 (stereo not given)	n	n	n	n	6.6	n
COc1ccc(OCCNc2cc(N3CCCCC3)ccc2[N+](=O)[O-])cc1	n	n	n	n	n	x
O=C1CCc2cc(S(=O)(=O)NCc3ccccc3)cc3c2N1CC3	n	n	n	n	n	x
CN(C)c1cccc(NC2=CC(=[N+]3CCOCC3)CC(C)(C)C2)c1	n	n	n	n	4.8	5.2
COC[C@@H]1CCCN1c1cccc2c1S(=O)(=O)N(C1CC1)CC[C@@H](C)O2	n	n	x	x	x	x
Cc1ccc2nc(C)c(C(=O)N/N=C/c3cccs3)n2c1	n	n	n	n	n	x
Cn1c(=NC(=O)c2ccc(S(=O)(=O)N3CCCc4ccccc43)cc2)sc2cc(S(C)(=O)=O)ccc21	n	n	n	n	n	x
CCOC(=O)/C(C#N)=C/Nc1ccsc1C(C)=O	n	n	n	n	13.7	7.2
COc1ccc2nc(-c3ccc(N)cc3)[nH]c2c1	n	n	n	n	n	x
COc1cccc(-c2ccc3ncnc(NCc4cccc(C)c4)c3c2)c1	n	n	n	n	n	x
CN(C)c1ccc(/C=N/NC(=O)CCCCCNC(=O)c2ccccc2)cc1	n	n	n	n	4.8	n
CCCn1c(-c2cccs2)nc2c1c(=O)[nH]c(=O)n2Cc1ccccc1	n	n	n	n	n	x
CCc1nccn1C(=O)c1cnn2c(C(F)F)cc(-c3ccc(C)cc3)nc12	n	n	n	n	4.8	25.6
SMILES	GC-A act	NPR2 activator	bovine MsrA act	m5-HT2A agonist	MsrA inhibitor	MsrA inh confirm
O=C(N/N=C/c1ccc(O)c(O)c1)c1ccc(-n2cnnn2)cc1	n	n	n	n	4.8	4.6
O=C(NN=Cc1ccc(O)cc1)C(=O)NN=Cc1ccc(O)cc1	n	n	n	n	6.1	n
Cc1ccc(NC(=O)CSc2nnc(-c3cccnc3)n2Cc2ccco2)c(C)c1	n	n	x	x	x	x
CN1OC[C@@H]2CN(Cc3ccccc3)[C@H](c3cccc(Oc4ccccc4)c3)C[C@@H]21	n	n	n	n	n	x
CCCCCN(C(=O)CCc1cn(CCCCC)c2ccccc12)c1ccc(Oc2cccnc2)cc1	n	n	x	x	n	x
O=C(NC(=S)NCCCN1CCOCC1)c1ccco1	n	n	n	n	5.8	n
Cc1ccc(/C=N\Nc2nc3ccc(Cl)cc3[nH]2)o1	n	n	n	n	4.7	n
CCOC(=O)c1cnc(/N=C/N(C)C)s1	n	n	n	n	5.0	n
CCOc1ccccc1NC=C1C(=O)OC(C)(C)OC1=O	n	n	n	n	n	x
CC(C)C[C@@H](CO)N1Cc2nnn(Cc3ccccc3)c2-c2ccccc2S1(=O)=O	n	n	x	x	x	x
O=C(C1=C(O)C(=O)N(CCOCCO)C1c1cccc([N+](=O)[O-])c1)c1cccs1 (stereo not given)	n	n	n	n	5.0	n
COc1ccc(-c2cc3ccc(OCc4nn[nH]n4)cc3oc2=O)cc1OC	n	n	n	n	6.5	n
COc1ccc(/C=N/N=C2/NC(=O)C(CC(=O)O)S2)cc1OCc1ccc(Cl)cc1Cl (stereo not given)	n	n	n	n	n	x
